Measurements published in PubChem BioAssay (NCATS).
Results filed as inconclusive are left out. The source made the active and inactive calls. Unless noted, calls come from the whole dose curve; as a rule, active = well fitted curve in the direction sought with a large enough effect; inconclusive = small, poorly fitted or top-dose-only effect, or another doubt; inactive = no such curve, though single readings can be large; an effect the other way counts as inactive or inconclusive.

How the values were obtained:
[1] = biological target: Cytochrome P450 1A2 (Homo sapiens) (UniProt P05177); assay: p450-cyp1a2 (AID 410; calls by dose curve)
Chain of Cytochrome P450 1A2 (Homo sapiens) (P05177 whole entry, looked up): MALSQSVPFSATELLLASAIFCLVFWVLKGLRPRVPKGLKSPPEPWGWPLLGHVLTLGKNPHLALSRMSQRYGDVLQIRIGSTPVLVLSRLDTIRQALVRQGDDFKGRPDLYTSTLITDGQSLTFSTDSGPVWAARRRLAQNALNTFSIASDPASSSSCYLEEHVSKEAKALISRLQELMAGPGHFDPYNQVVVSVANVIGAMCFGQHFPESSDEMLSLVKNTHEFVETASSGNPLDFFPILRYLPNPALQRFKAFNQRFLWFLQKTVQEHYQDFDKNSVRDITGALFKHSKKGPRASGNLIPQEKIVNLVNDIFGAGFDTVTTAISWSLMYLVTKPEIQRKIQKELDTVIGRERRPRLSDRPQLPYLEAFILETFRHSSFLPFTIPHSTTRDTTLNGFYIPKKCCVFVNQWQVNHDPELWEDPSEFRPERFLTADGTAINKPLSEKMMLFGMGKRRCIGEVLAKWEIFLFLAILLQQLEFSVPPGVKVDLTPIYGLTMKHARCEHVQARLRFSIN
Method in brief: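 Luminescent readout of luciferin formed from Luciferin-ME by human CYP1A2; data normalized against complete inhibition by 57 uM furafylline. Enzyme 20nM, substrate 100uM at Km, 100mM KPO4 buffer, 60 min reaction at room temperature.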

[2] = biological target: Mitogen-activated protein kinase 10 (Mus musculus) (UniProt Q61831); assay: JNK3 AlphaScreen Assay (AID 530; active = well fitted curve in either direction with a large enough effect, not every such curve was filed as active;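 note: kinase came from lysate of stimulated human HepG2 cells; signal reports phosphorylation of biotinylated GST-cJun 1-79 at Ser73 with 10 µM ATP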)
Method in brief: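 Compound titrations were preincubated 15 minutes at room temperature with substrate, antibody and pre-activated JNK3-containing HepG2 lysate. Reactions were started with 10 uM ATP and stopped with EDTA-containing bead buffer for AlphaScreen detection.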

[3] = biological target: 3',5'-cyclic-AMP phosphodiesterase 4B (Homo sapiens) (UniProt Q07343); assay: qHTS Assay for Inhibitors of PDE-IV (AID 607; active = well fitted activation curve with a large enough effect in the main read-out, with a control signal flat, not every such curve was filed as active)
Chain of 3',5'-cyclic-AMP phosphodiesterase 4B (Homo sapiens) (Q07343 whole entry, looked up): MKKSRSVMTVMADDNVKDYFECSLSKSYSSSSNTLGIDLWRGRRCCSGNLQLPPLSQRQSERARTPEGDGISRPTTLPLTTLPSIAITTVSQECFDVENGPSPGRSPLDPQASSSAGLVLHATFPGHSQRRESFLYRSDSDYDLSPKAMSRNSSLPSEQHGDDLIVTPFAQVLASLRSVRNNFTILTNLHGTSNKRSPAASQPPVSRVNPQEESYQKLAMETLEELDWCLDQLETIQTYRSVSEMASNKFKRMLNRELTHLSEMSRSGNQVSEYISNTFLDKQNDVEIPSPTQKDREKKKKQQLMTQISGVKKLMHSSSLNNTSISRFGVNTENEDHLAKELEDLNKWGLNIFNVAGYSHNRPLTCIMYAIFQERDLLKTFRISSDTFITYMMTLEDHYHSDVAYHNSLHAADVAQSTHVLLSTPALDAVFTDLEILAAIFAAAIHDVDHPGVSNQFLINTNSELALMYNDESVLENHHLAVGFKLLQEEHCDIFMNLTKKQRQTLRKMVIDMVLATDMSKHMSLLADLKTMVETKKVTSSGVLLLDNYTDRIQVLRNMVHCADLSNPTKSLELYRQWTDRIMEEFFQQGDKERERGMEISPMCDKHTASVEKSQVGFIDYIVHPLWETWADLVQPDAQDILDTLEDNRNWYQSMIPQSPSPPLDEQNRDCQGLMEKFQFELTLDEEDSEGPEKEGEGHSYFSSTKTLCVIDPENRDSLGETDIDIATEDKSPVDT
Method in brief: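 Live HEK293 cells with a modified cyclic nucleotide-gated (CNG) channel report intracellular cAMP via membrane-potential dye fluorescence (ex 535/em 590 nm). Endogenous PDE-IV was targeted. Compounds were tested at up to 22.9 uM final; RO 20-1724 100 uM served as control.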

[4] = biological target: alpha-glucosidase (Oryza sativa, rice) (UniProt Q653V4); assay: Counterscreen for Glucocerebrosidase Inhibitors: qHTS Assay for Rice alpha-Glucosidase at pH 5.0 (AID 997)
Method in brief: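 Rice alpha-glucosidase (4 nM final) with 400 uM 4-methylumbelliferyl-alpha-D-glucopyranoside in citrate buffer pH 5.0, 20 min at room temperature, stopped at pH 10; fluorescence 365/440 nm, compounds 0.7 nM–77 uM, AC50 from Hill fits.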

[5] = S16 Schwann cell PMP22 intronic element beta-lactamase assay (AID 624044; calls by dose curve; note: nearly all actives have a fitted effect of over 15% in size); settings: S16 rat Schwann cells, PMP22 element beta-lactamase FRET, 24 h; ratio activity, negative = inhibition: at 38.3 µM (top of the series)
Method in brief: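 Rat S16 Schwann cells with beta-Lac driven by a PMP22 intronic element, compound-treated 24 h at 37 °C. LiveBLAzer FRET B/G read: 460 nm normalized to potassium clavulanate vs DMSO; 535 nm FRET as viability; concentration-effect curves classified.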

[6] = test system: 3D7; assay: qHTS profiling for inhibitors of Plasmodium falciparum proliferation (AID 504749); note: nearly all actives have a fitted effect of over 60% in size; note: potency is the fitted concentration of half-maximal effect; settings: P. falciparum in erythrocytes, SYBR Green DNA, 72 h; series mostly up to 28.7 µM
Method in brief: (§1)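 Infected RBCs, 0.3% parasitemia/2.5% Hct final; cpd 72 h, 37 C, 5% CO2; lysis buffer with saponin/triton/SYBR Green I, o/n RT dark; FI 485/535; norm. to artemisinin (0.29 uM) and DMSO.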

[7] = test system: 7G8; assay: as above; settings: P. falciparum in erythrocytes, SYBR Green DNA, 72 h; series mostly up to 28.7 µM
Method in brief: as §1

[8] = test system: AA1029; assay: as above; settings: P. falciparum in erythrocytes, SYBR Green DNA, 72 h; series mostly up to 28.7 µM
Method in brief: as §1

[9] = test system: AS120; assay: as above; settings: P. falciparum in erythrocytes, SYBR Green DNA, 72 h; series mostly up to 28.7 µM
Method in brief: as §1

[10] = test system: ATS189; assay: as above; settings: P. falciparum in erythrocytes, SYBR Green DNA, 72 h; series mostly up to 28.7 µM
Method in brief: as §1

[11] = test system: ATS95; assay: as above; settings: P. falciparum in erythrocytes, SYBR Green DNA, 72 h; series mostly up to 28.7 µM
Method in brief: as §1

[12] = test system: C2A; assay: as above; settings: P. falciparum in erythrocytes, SYBR Green DNA, 72 h; series mostly up to 28.7 µM
Method in brief: as §1

[13] = test system: CP185; assay: as above; settings: P. falciparum in erythrocytes, SYBR Green DNA, 72 h; series mostly up to 28.7 µM
Method in brief: as §1

[14] = test system: CP191; assay: as above; settings: P. falciparum in erythrocytes, SYBR Green DNA, 72 h; series mostly up to 28.7 µM
Method in brief: as §1

[15] = test system: CP192; assay: as above; settings: P. falciparum in erythrocytes, SYBR Green DNA, 72 h; series mostly up to 28.7 µM
Method in brief: as §1

[16] = test system: CP194; assay: as above; settings: P. falciparum in erythrocytes, SYBR Green DNA, 72 h; series mostly up to 28.7 µM
Method in brief: as §1

[17] = test system: CP201; assay: as above; settings: P. falciparum in erythrocytes, SYBR Green DNA, 72 h; series mostly up to 28.7 µM
Method in brief: as §1

[18] = test system: CP203; assay: as above; settings: P. falciparum in erythrocytes, SYBR Green DNA, 72 h; series mostly up to 28.7 µM
Method in brief: as §1

[19] = test system: CP211; assay: as above; settings: P. falciparum in erythrocytes, SYBR Green DNA, 72 h; series mostly up to 28.7 µM
Method in brief: as §1

[20] = test system: CP215; assay: as above; settings: P. falciparum in erythrocytes, SYBR Green DNA, 72 h; series mostly up to 28.7 µM
Method in brief: as §1

[21] = test system: CP217; assay: as above; settings: P. falciparum in erythrocytes, SYBR Green DNA, 72 h; series mostly up to 28.7 µM
Method in brief: as §1

[22] = test system: CP237; assay: as above; settings: P. falciparum in erythrocytes, SYBR Green DNA, 72 h; series mostly up to 28.7 µM
Method in brief: as §1

[23] = test system: CP238; assay: as above; settings: P. falciparum in erythrocytes, SYBR Green DNA, 72 h; series mostly up to 28.7 µM
Method in brief: as §1

[24] = test system: CP247; assay: as above; settings: P. falciparum in erythrocytes, SYBR Green DNA, 72 h; series mostly up to 28.7 µM
Method in brief: as §1

[25] = test system: CP250; assay: as above; settings: P. falciparum in erythrocytes, SYBR Green DNA, 72 h; series mostly up to 28.7 µM
Method in brief: as §1

[26] = test system: CP252; assay: as above; settings: P. falciparum in erythrocytes, SYBR Green DNA, 72 h; series mostly up to 28.7 µM
Method in brief: as §1

[27] = test system: CP256; assay: as above; settings: P. falciparum in erythrocytes, SYBR Green DNA, 72 h; series mostly up to 28.7 µM
Method in brief: as §1

[28] = test system: CP260; assay: as above; settings: P. falciparum in erythrocytes, SYBR Green DNA, 72 h; series mostly up to 28.7 µM
Method in brief: as §1

[29] = test system: CP262; assay: as above; settings: P. falciparum in erythrocytes, SYBR Green DNA, 72 h; series mostly up to 28.7 µM
Method in brief: as §1

Measured: Potency

C/C=C\C[C@H](C)[C@H](O)[C@H]1C(=O)N[C@@H](CC)C(=O)N(C)CC(=O)N(C)[C@@H](CC(C)C)C(=O)N[C@@H](C(C)C)C(=O)N(C)[C@@H](CC(C)C)C(=O)N[C@@H](C)C(=O)N[C@@H](C)C(=O)N(C)[C@@H](CC(C)C)C(=O)N(C)[C@@H](CC(C)C)C(=O)N(C)[C@@H](C(C)C)C(=O)N1C
inactive: [1] | [2] | [3] | [4] | [5] | [10]
active: [6] 3.98 µM | [7] 8.91 µM | [8] 2.82 µM | [9] 3.98 µM | [11] 3.55 µM | [12] 3.55 µM | [13] 3.55 µM | [14] 3.16 µM | [15] 6.75 µM | [16] 8.49 µM | [17] 6.75 µM | [18] 13.5 µM | [19] 6.75 µM | [20] 7.57 µM | [21] 3.16 µM | [22] 4.47 µM | [23] 3.55 µM | [24] 3.55 µM | [25] 3.55 µM | [26] 3.55 µM | [27] 3.16 µM | [28] 2.82 µM | [29] 3.79 µM
